{"source": "PubChem BioAssay (NCI)", "note": "This is part of a sample that, as a whole, favours compounds with a hit. Of some 79,000 tested, about 15% had one in any assay. Activity calls are given as the source filed them. No stated cut-off is given here; in the data, active means growth inhibition above about 70%; inactive means the rest. Where a SMILES comes first, the peptide text is derived from it. The star is where a group is joined. Cbz = O=C(OCc1ccccc1)*"}
{"test": "NCI Yeast Anticancer Drug Screen. Data for the sgs1 mgt1 strain (AID 161);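 further: 0% = growth of cultures given vehicle only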", "conditions": "S. cerevisiae sgs1 mgt1 strain, at 50.0 µM, stronger effect = higher value", "in_short": "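Growth of a repair-deficient yeast mutant was monitored after compound treatment and expressed as inhibition relative to vehicle-treated cultures.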"}
{"compound": "O=C(O)C(CO)NC(=O)C1CCCN1C(=O)OCc1ccccc1", "note": "(stereo not drawn) (Cbz-Pro-Ser-OH; configuration not given here)", "growth inhibition": "-5.7% (inactive)"}
{"compound": "CCC(=O)N1NC(=O)C(CC)(CC)C1=O", "growth inhibition": "11.1% (inactive)"}
{"compound": "O=C(Nc1ccccn1)c1ccc([N+](=O)[O-])cc1", "growth inhibition": "15.4% (inactive)"}
{"compound": "CC(CC(=O)O)C(C)C(=O)O", "note": "(stereo not given)", "growth inhibition": "-6.4% (inactive)"}
{"compound": "OCC1CCCCCCCCCC1", "growth inhibition": "29.8% (inactive)"}
{"compound": "O=[N+]([O-])c1ccc(/C(=N/Nc2ccccc2)c2ccc(Cl)cc2)cc1", "growth inhibition": "1.65% (inactive)"}
{"compound": "CCn1c(=O)c2[nH]c(Cl)nc2n(CC(C)Cl)c1=O", "note": "(stereo not given)", "growth inhibition": "6.15% (inactive)"}
{"compound": "CCCCNc1c(C(=O)N2CCCCC2)cnc2c1cnn2CC", "growth inhibition": "26.2% (inactive)"}
{"compound": "CCOC(=O)c1n[nH]c(C)c1C/C(=N/O)c1ccccc1", "growth inhibition": "-8.25% (inactive)"}
{"compound": "C/C=C/C=C/c1nc(C#N)c(N)o1", "growth inhibition": "1.55% (inactive)"}
{"compound": "O=C(NCCCCCCNC(=O)Nc1cccc2ccccc12)Nc1cccc2ccccc12", "growth inhibition": "7.05% (inactive)"}
{"compound": "CC(C)(C)C1CCC2c3c([nH]c4ccccc34)C3C(=O)N(c4ccccc4[N+](=O)[O-])C(=O)C3C2C1", "note": "(stereo not given)", "growth inhibition": "-18.6% (inactive)"}
{"compound": "Clc1ccccc1C(N1CCCCC1)N1CCCCC1", "growth inhibition": "19.4% (inactive)"}
{"compound": "CC(=O)Nc1ccc(S(=O)(=O)SC(F)(F)F)cc1", "growth inhibition": "17.4% (inactive)"}
{"compound": "CCCCCCCCCCCCCCCOc1cc(OC)ccc1-c1nnc(SC)s1", "growth inhibition": "-24.1% (inactive)"}
{"compound": "CCOC(=O)Oc1ccc(C(=O)NCCC(C)C)cc1OCC", "growth inhibition": "-8.1% (inactive)"}
{"compound": "c1ccc(C(N2CCNCC2)N2CCNCC2)cc1", "growth inhibition": "10.1% (inactive)"}
{"compound": "CCCC(=O)Nc1cn(COC)c(C(=O)N2C[C@H]3C[C@@]34C2=CC(=O)c2[nH]cc(C)c24)n1", "growth inhibition": "56% (inactive)"}
{"compound": "O=C(O)c1ccccc1C(=O)c1ccc(Br)cc1", "growth inhibition": "10.8% (inactive)"}
{"compound": "C=C1CC[N+]2(CCCCCC)CCCC12", "note": "(stereo not given)", "growth inhibition": "11.3% (inactive)"}
{"compound": "COc1ccc2ncc(COC(=O)NC3CCCCC3)c(COC(=O)NC3CCCCC3)c2c1", "growth inhibition": "24.4% (inactive)"}
{"compound": "BrCCCOc1ccccc1", "growth inhibition": "-5.65% (inactive)"}
{"compound": "CCN(CC)C(=O)c1cccc2c1OCO2", "growth inhibition": "2.35% (inactive)"}
{"compound": "CC(=O)Oc1ccccc1Cl", "growth inhibition": "25.9% (inactive)"}
{"compound": "O=C(O)c1ccc(O)cc1", "growth inhibition": "-0.9% (inactive)"}
{"compound": "CCOC(=O)NC(=O)c1cn(C2OC(CO)C(O)C2O)c(=O)[nH]c1=O", "note": "(stereo not given)", "growth inhibition": "-16.6% (inactive)"}
{"compound": "CCNC(=S)OC1CCC2(C)C(=CCC3C2CCC2(C)C(C(C)CCC(CC)C(C)C)CCC32)C1", "note": "(stereo not given)", "growth inhibition": "-11.6% (inactive)"}
{"compound": "O=C(O)CCC(C(=O)O)N(Cc1ccccc1)Cc1ccccc1", "note": "(stereo not given)", "growth inhibition": "-1.45% (inactive)"}
{"compound": "Fc1ccc(-c2nc3ccccc3[nH]2)cc1", "growth inhibition": "-1.2% (inactive)"}
{"compound": "Cc1ccc(S(=O)(=O)NCCN)cc1", "growth inhibition": "24.2% (inactive)"}
{"compound": "N/C(=N\\c1nc(N)cc(N)n1)Nc1ccc(S(N)(=O)=O)cc1", "growth inhibition": "-6.25% (inactive)"}
{"compound": "O=C(O)CNC(=O)OCc1ccccc1", "growth inhibition": "-35.5% (inactive)"}
{"compound": "CCCOC(=O)O[C@H]1CC[C@@]2(C)C(=CC[C@H]3[C@@H]4CC[C@H]([C@H](C)CCCC(C)C)[C@@]4(C)CC[C@@H]32)C1", "growth inhibition": "-27.7% (inactive)"}
{"compound": "c1ccc(-c2cc3nc4ccccc4nc3o2)cc1", "growth inhibition": "-13% (inactive)"}
{"compound": "N#Cc1nc(-c2ccco2)oc1N", "growth inhibition": "-23.2% (inactive)"}
{"compound": "O=c1c2c3c(sc2nc2n1N=CN(c1ccc(Cl)cc1)C2)CCCC3", "growth inhibition": "7.7% (inactive)"}
{"compound": "Cc1cc2c(c(N)c1C)C(=O)c1ccccc1C2=O", "growth inhibition": "31.7% (inactive)"}
{"compound": "COC1=CC(=O)N(C)C(O)C1(C#N)OC1OC(CO)C(O)C(O)C1O", "note": "(stereo not given)", "growth inhibition": "-7.5% (inactive)"}
{"compound": "CC(=O)N1C(NN(C)C)CCN1c1ccccc1", "note": "(stereo not given)", "growth inhibition": "13.6% (inactive)"}
{"compound": "O=S1(=O)CC(N2CCCCC2)C2=C(O1)c1ccccc1N(c1ccccc1)C2", "note": "(stereo not given)", "growth inhibition": "-11.1% (inactive)"}
